Here are results for 49 sequences from the supplement of paper PMC3545927.

This is one part of the list. The hit rate among all sequences tested is not known here.

For this assay, the target named is furin, P09958. The assay can be described thus: furin cleavage Z-score vs untreated control; higher = more cleavage, active = 3.5 or more, inactive = 1 or less, 8 variable residues between constant flanks. A digest of the protocol:
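To give the cleavage Z-score, log read counts were set against furin-free reactions, lowess-adjusted and scaled by median absolute deviation. These counts came from PCR adapter-tagged, sequenced DNA released when purified furin cut 8-mer peptides fused to a cDNA oligonucleotide and held on magnetic beads by their N-terminus. Digests were 0.01 ml, 1:10 enzyme:substrate, in 50 mM HEPES pH 7.5 with CaCl2 and NaCl, for 7.5, 15 or 30 min.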

furin, P09958, sequence (P09958 whole entry, the tested form may be a part): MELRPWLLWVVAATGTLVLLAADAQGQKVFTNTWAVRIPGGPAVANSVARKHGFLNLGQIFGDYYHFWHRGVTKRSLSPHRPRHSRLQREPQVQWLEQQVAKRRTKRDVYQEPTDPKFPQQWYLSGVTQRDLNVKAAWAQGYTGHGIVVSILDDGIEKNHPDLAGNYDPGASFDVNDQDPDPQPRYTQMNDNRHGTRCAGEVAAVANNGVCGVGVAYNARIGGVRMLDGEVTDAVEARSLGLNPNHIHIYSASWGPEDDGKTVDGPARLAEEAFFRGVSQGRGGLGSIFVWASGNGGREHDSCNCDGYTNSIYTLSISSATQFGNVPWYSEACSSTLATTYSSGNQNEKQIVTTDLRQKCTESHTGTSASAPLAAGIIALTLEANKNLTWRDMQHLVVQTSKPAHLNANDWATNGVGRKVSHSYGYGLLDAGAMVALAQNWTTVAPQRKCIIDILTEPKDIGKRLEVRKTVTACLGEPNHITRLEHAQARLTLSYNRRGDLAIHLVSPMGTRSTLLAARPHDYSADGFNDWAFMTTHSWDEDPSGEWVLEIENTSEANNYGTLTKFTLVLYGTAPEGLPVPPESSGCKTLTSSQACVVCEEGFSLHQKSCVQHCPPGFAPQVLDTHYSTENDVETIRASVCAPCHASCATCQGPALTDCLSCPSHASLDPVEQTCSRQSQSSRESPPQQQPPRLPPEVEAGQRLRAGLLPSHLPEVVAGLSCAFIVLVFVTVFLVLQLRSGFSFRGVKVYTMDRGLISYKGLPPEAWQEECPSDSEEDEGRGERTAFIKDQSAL

For CAPLTDFDQGAGNASASA [HC391], the “furin cleavage Z-score” value (7.5 min) was -0.36 (inactive), the “furin cleavage Z-score” value (15 min) was -0.0198 (inactive) and the “furin cleavage Z-score” value (30 min) is -2.39 (inactive).

Consider CAVLAGIAYFAGNASASA [HC338], for which the “furin cleavage Z-score” value is -0.161 (inactive) (7.5 min), 0.738 (inactive) (15 min) and -0.272 (inactive) (30 min).

For the sequence CAEHTTPCSGAGNASASA [HC1975], the “furin cleavage Z-score” value was -1.73 (inactive) (7.5 min), -1.12 (inactive) (15 min) and 0.179 (inactive) (30 min).

Take CATYPCSGSWAGNASASA [HC1849]: the “furin cleavage Z-score” value reads like this: (7.5 min) -0.56 (inactive); (15 min) -0.736 (inactive); (30 min) -0.826 (inactive).

In the case of CARYRRHGTHAGNASASA [FS-1942], the “furin cleavage Z-score” value reads like this: (7.5 min) 3.5; (15 min) 5.79 (active); (30 min) 6.5 (active).

For the sequence CARPWRPAEGAGNASASA [FS-2442], the “furin cleavage Z-score” value reads like this: (7.5 min) -1.33 (inactive); (15 min) -0.417 (inactive); (30 min) 0.551 (inactive).

As to CARYRRVAEGAGNASASA [FS-1980], the “furin cleavage Z-score” value by setting is: (7.5 min) 3.4; (15 min) 4.71 (active); (30 min) 4.58 (active).

Turning to CARYRRWMKNAGNASASA [FS-2321], the “furin cleavage Z-score” value was -1.37 (inactive) (7.5 min), -0.188 (inactive) (15 min) and 2.73 (30 min).

On to CARYRRGFIHAGNASASA [FS-1810], for which the “furin cleavage Z-score” value was 1.59 (7.5 min), 3.75 (active) (15 min) and 4.82 (active) (30 min).

In the case of CARLRRLAEGAGNASASA [FS-2715], the “furin cleavage Z-score” value runs as follows: (7.5 min) -0.759 (inactive); (15 min) -0.389 (inactive); (30 min) -0.211 (inactive).

For the sequence CARYRRVITVAGNASASA [FS-1844], the “furin cleavage Z-score” value was -0.325 (inactive) (7.5 min), -0.579 (inactive) (15 min) and 0.939 (inactive) (30 min).

On to CAGLQDCTMLAGNASASA [HC1524], for which the “furin cleavage Z-score” value reads like this: (7.5 min) 1.18; (15 min) 0.431 (inactive); (30 min) 0.816 (inactive).

On to CASCTTPCSGAGNASASA [HC1957], for which the “furin cleavage Z-score” value reads like this: (7.5 min) 0.117 (inactive); (15 min) -0.946 (inactive); (30 min) 0.203 (inactive).

CARLYVGGPLAGNASASA [HC1500]: the “furin cleavage Z-score” value is -0.16 (inactive) (7.5 min), 0.662 (inactive) (15 min) and 0.78 (inactive) (30 min).

As for CATGALVTPCAGNASASA [HC1374], the “furin cleavage Z-score” value is, setting by setting: (7.5 min) 1.46; (15 min) -0.486 (inactive); (30 min) -0.745 (inactive).

As to CADELAAKLVAGNASASA [HC861], the “furin cleavage Z-score” value is, setting by setting: (7.5 min) -0.523 (inactive); (15 min) 0.896 (inactive); (30 min) 0.946 (inactive).

Regarding CARLLRHKRMAGNASASA [FS-188], the “furin cleavage Z-score” value runs as follows: (7.5 min) 8.79 (active); (15 min) 8.2 (active); (30 min) 6.11 (active).

For CAICQRVKRVAGNASASA [FS-1633], the “furin cleavage Z-score” value is, setting by setting: (7.5 min) 0.73 (inactive); (15 min) -0.331 (inactive); (30 min) 1.69.

Take CAYSHRWKRNAGNASASA [FS-112]: the “furin cleavage Z-score” value runs as follows: (7.5 min) 7.46 (active); (15 min) 8.5 (active); (30 min) 7.17 (active).

Turning to CAVDIRLKRVAGNASASA [FS-148], the “furin cleavage Z-score” value is, setting by setting: (7.5 min) 0.517 (inactive); (15 min) 1.34; (30 min) 1.54.

In the case of CALNERLKRVAGNASASA [FS-53], the “furin cleavage Z-score” value was 2.86 (7.5 min), 3.12 (15 min) and 3.89 (active) (30 min).

Turning to CAIQARAKRVAGNASASA [FS-256], the “furin cleavage Z-score” value by setting is: (7.5 min) 4.63 (active); (15 min) 3.93 (active); (30 min) 4.73 (active).

For the sequence CASLLRHHNLAGNASASA [HC1385], the “furin cleavage Z-score” value is, setting by setting: (7.5 min) -0.346 (inactive); (15 min) 0.336 (inactive); (30 min) 0.383 (inactive).

As for CAVVICESAGAGNASASA [HC1531], the “furin cleavage Z-score” value (7.5 min) was 0.204 (inactive), the “furin cleavage Z-score” value (15 min) was -0.473 (inactive) and the “furin cleavage Z-score” value (30 min) came out at 1.4.

As for CAEVVTSNWVAGNASASA [HC2221], the “furin cleavage Z-score” value (7.5 min) is -0.745 (inactive), the “furin cleavage Z-score” value (15 min) is -1.12 (inactive) and the “furin cleavage Z-score” value (30 min) was -0.494 (inactive).

For the sequence CASPITYSTYAGNASASA [HC805], the “furin cleavage Z-score” value is, setting by setting: (7.5 min) 0.448 (inactive); (15 min) 0.103 (inactive); (30 min) -0.462 (inactive).

CADVVVVATDAGNASASA [HC876]: the “furin cleavage Z-score” value (7.5 min) was -1.44 (inactive), the “furin cleavage Z-score” value (15 min) is -0.376 (inactive) and the “furin cleavage Z-score” value (30 min) is -0.463 (inactive).

For the sequence CAIRTEEAIYAGNASASA [HC1487], the “furin cleavage Z-score” value by setting is: (7.5 min) -0.614 (inactive); (15 min) -0.579 (inactive); (30 min) -0.877 (inactive).

Turning to CASQMETKLIAGNASASA [HC649], the “furin cleavage Z-score” value was 1.65 (7.5 min), 0.44 (inactive) (15 min) and -0.0666 (inactive) (30 min).

Consider CANTLHCPTDAGNASASA [HC449], for which the “furin cleavage Z-score” value is -0.243 (inactive) (7.5 min), -1.86 (inactive) (15 min) and -0.583 (inactive) (30 min).

Turning to CAHLERHKRVAGNASASA [FS-1631], the “furin cleavage Z-score” value (7.5 min) is 7.08 (active), the “furin cleavage Z-score” value (15 min) was 8.35 (active) and the “furin cleavage Z-score” value (30 min) is 8.68 (active).

With CAYSHRHKRVAGNASASA [FS-903], the “furin cleavage Z-score” value by setting is: (7.5 min) 5.57 (active); (15 min) 7.12 (active); (30 min) 6.65 (active).

Regarding CALAWRSGRVAGNASASA [FS-817], the “furin cleavage Z-score” value runs as follows: (7.5 min) -2.25 (inactive); (15 min) -0.244 (inactive); (30 min) 0.218 (inactive).

For the sequence CAVGLHEYPVAGNASASA [HC1235], the “furin cleavage Z-score” value (7.5 min) is -0.411 (inactive), the “furin cleavage Z-score” value (15 min) is -0.271 (inactive) and the “furin cleavage Z-score” value (30 min) is -1.96 (inactive).

As for CAVVCCSVSYAGNASASA [HC2050], the “furin cleavage Z-score” value was -0.658 (inactive) (7.5 min), -0.454 (inactive) (15 min) and -0.515 (inactive) (30 min).

For the sequence CAMEECSQHAAGNASASA [HC1763], the “furin cleavage Z-score” value is, setting by setting: (7.5 min) -0.182 (inactive); (15 min) -0.0436 (inactive); (30 min) 1.21.

As for CAMENCSQHLAGNASASA [HC1721], the “furin cleavage Z-score” value was 0.959 (inactive) (7.5 min), 2.87 (15 min) and 0.898 (inactive) (30 min).

For the sequence CATFPCSGSWAGNASASA [HC1847], the “furin cleavage Z-score” value (7.5 min) was -0.0484 (inactive), the “furin cleavage Z-score” value (15 min) is -0.806 (inactive) and the “furin cleavage Z-score” value (30 min) was -1.82 (inactive).

With CAIPDREVLYAGNASASA [HC1008], the “furin cleavage Z-score” value is, setting by setting: (7.5 min) -1.25 (inactive); (15 min) -0.885 (inactive); (30 min) -0.354 (inactive).

For the sequence CAIGKRSVEYAGNASASA [FS-1984], the “furin cleavage Z-score” value is 1.53 (7.5 min), 2.52 (15 min) and 3.58 (active) (30 min).

On to CARQKRSDLYAGNASASA [FS-1966], for which the “furin cleavage Z-score” value (7.5 min) is 4.32 (active), the “furin cleavage Z-score” value (15 min) was 5.36 (active) and the “furin cleavage Z-score” value (30 min) is 5.43 (active).

For the sequence CAQTKQSGENAGNASASA [HC948], the “furin cleavage Z-score” value reads like this: (7.5 min) -0.725 (inactive); (15 min) -1.67 (inactive); (30 min) -1.53 (inactive).

Consider CAATLCSALYAGNASASA [HC295], for which the “furin cleavage Z-score” value is, setting by setting: (7.5 min) 1.6; (15 min) -0.694 (inactive); (30 min) 0.385 (inactive).

Turning to CAYPKRSSEVAGNASASA [FS-2323], the “furin cleavage Z-score” value reads like this: (7.5 min) -0.277 (inactive); (15 min) -2 (inactive); (30 min) 0.081 (inactive).

Consider CARQYRSAYYAGNASASA [FS-2591], for which the “furin cleavage Z-score” value (7.5 min) was -0.594 (inactive), the “furin cleavage Z-score” value (15 min) is 0.967 (inactive) and the “furin cleavage Z-score” value (30 min) was 2.18.

With CALQKRSSRHAGNASASA [FS-2631], the “furin cleavage Z-score” value was 5.41 (active) (7.5 min), 7.89 (active) (15 min) and 8.89 (active) (30 min).

CARQKRSVENAGNASASA [FS-3038]: the “furin cleavage Z-score” value is 10.2 (active) (7.5 min), 9.71 (active) (15 min) and 8.9 (active) (30 min).

Consider CARQKRILVNAGNASASA [FS-1768], for which the “furin cleavage Z-score” value is -0.183 (inactive) (7.5 min), -1.46 (inactive) (15 min) and 0.612 (inactive) (30 min).

Consider CADQKRSLESAGNASASA [FS-2246], for which the “furin cleavage Z-score” value was -0.764 (inactive) (7.5 min), -1.16 (inactive) (15 min) and -0.0942 (inactive) (30 min).
